Bioassay records as filed in PubChem BioAssay.
Coupling enz: coupling enzyme interference in Giardia aldolase counter-screen | coupling enzyme system counterscreen, AmpLite Red fluorescence | activity change, negative = inhibition, % at 58.2 µM, hits read low | hit rate 0.67% among 290,000 | AID 2472; in the data active = activity change below about -30%
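Counterscreen of the coupled detection system alone, without aldolase: glyceraldehyde-3-phosphate coupling enzymes plus AmpLite Red readout. Compounds at 57.5 uM final, 10 min RT preincubation, 20 min RT reaction, fluorescence 525/598 nm.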
ELG1 DNA repair: ELG1-dependent DNA repair inhibition | HEK293T ELG1-luciferase reporter, luminescence, 16 h; DNA damage induced by 5-fluorouridine | Potency, µM (doses to about 46.1 µM), inactives show at the highest dose activity change, negative = inhibition, actives largely listed as inhibitors | hit rate 2.3% among 330,000 | AID 504467; also: potency is read from the fitted curve at half-maximal effect; nearly all actives have a fitted effect of over 55% in size
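Quantitative HTS, concentration-response format. 2,000 cells/well co-treated with 5-fluorouridine and compound, 16 hr in 5% CO2 at 37 °C; ONE-Glo luminescence read after 30 min.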
Sfp PPTase inh: inhibitors of Bacillus subtilis Sfp phosphopantetheinyl transferase. Q9F4F7. Biochemical Sfp PPTase activity, qHTS. Potency, µM, without a hit: largest response in the series, negative = inhibition, hits mostly inhibitors. hit rate 3.5% among 310,000. AID 1490;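 also: the enzyme is Sfp with the accession as filed and its product quenches rhodamine fluorescence; potency is read from the fitted curve at half-maximal effect; 0% = enzyme reaction without inhibitor and -100% = no enzyme wells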
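Step 1, compound plus 15 nM Sfp-PPTase, 15 min, room temperature. Step 2, add rhodamine-CoA (5 uM) and BHQ-2-YbbR (12.5 uM). Step 3, read 525/598 nm fluorescence at 0 and 30 min.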
Giardia killer: kills Giardia lamblia; Giardia lamblia trophozoite viability; activity change, % at 7.66 µM, hits read low; hit rate 0.15% among 340,000; AID 540267; in the data active = activity change below about -80%; inconclusive = between about -30% and that limit;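 also: parasites exposed to compound for two days anaerobically before the ATP read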
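Trophozoites 100 cells/well + cpd; 48 hrs, 37 deg C, anaerobic. ATPLite 1-Step added, 15-30 min RT, luminescence read (ATP-based viability).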
An asterisk follows results filed as active; ? = inconclusive; · = not tested or not shown. An excerpt weighted towards active compounds, which were near 5.5% of everything screened. Unless noted, calls follow the shape of the dose curve; as a rule, active = well fitted curve in the direction sought with a large enough effect; inconclusive = small, poorly fitted or top-dose-only effect, or another doubt; inactive = no such curve, though single readings can be large; an effect the other way counts as inactive or inconclusive. Unless noted, % is scaled to controls: 0 for no effect and ±100 for the full control effect.

SMILES	Coupling enz	ELG1 DNA repair	Sfp PPTase inh	Giardia killer
NCCOc1ccccc1OCCN	0	13%	11%	1
O=[N+]([O-])c1ccc(O)c(/C=N/n2c(CO)nc3ccccc32)c1	3	26µM*	0%	-9
CC(=O)N(CCC(Cc1ccccc1)c1ccco1)Cc1ccco1 (configuration not stated)	3	-11%	45µM*	7
CC(C)N(CCNC(=O)C1CCCN(c2ncnc3c2nc2n3CCCCC2)C1)Cc1ccccc1 (configuration not stated)	0	0%	-1%	3
COc1ccc(Br)cc1CN(C)C(=O)CNC(=O)c1ccc2ccccc2c1	-5	?	-3%	-12
CS(=O)(=O)c1ccc(NC(=O)c2cc3c(cc2Cl)N2CCCCCC2=NS3(=O)=O)cc1	·	·	·	-2
COc1cc(C(c2nnnn2C2CCCC2)N2CCc3ccccc3C2)ccc1O (configuration not stated)	-2	0%	18µM*	-13
CN1/C(=C\C(=O)COC(=O)c2ccc(O)c(O)c2)C(C)(C)c2ccccc21	0	21µM*	?	-13
COc1ccc(C2/C=C\CN(S(=O)(=O)c3ccc(C)cc3)CC(=O)N2Cc2cccc(F)c2)cc1 (configuration not stated)	2	21µM*	-1%	-2
Cc1ccc(C(=O)/C=C/c2ccco2)c(O)c1	2	?	45µM*	-6
Cc1cccc(N2CCN(C(=O)c3ccc4c(c3)NC(=O)C(CSCc3ccc(F)cc3)N4)CC2C)c1 (configuration not stated)	5	6%	56µM*	·
Cc1cc2cc3c(cc2nc1SCC(=O)Nc1nc(C)c(C)s1)OCO3	5	12%	25µM*	17
CCN1C(=O)/C(=c2\sc3nc(=O)c(Cc4ccccc4)nn3c2=O)c2ccccc21	1	3%	25µM*	-8
C/C=C/C=C\C(=O)Nc1cccc(C2=NOC3(C2)C[C@@H](C(N)=O)N(C(=O)c2cc([N+](=O)[O-])cc([N+](=O)[O-])c2C)C3)c1 (some centres not stated)	1	-16%	25µM*	29
Cc1cc(N2CCN(C(=O)c3ccco3)CC2)n2nc(-c3cccc(Cl)c3)cc2n1	1	13µM*	-12%	-2
CCNc1nc(NCC)n2c(SCC(=O)Nc3cc(OC)ccc3OC)nnc2n1	·	-4%	·	-9
CCc1ccc(Nc2n[n+](-c3ccccc3)c(-c3ccc(C(=O)O)cc3)s2)cc1	2	-9%	45µM*	-22
O=C(O)c1ccccc1C(=O)Nc1nccs1	0	5%	-7%	-5
O=C(c1ccncc1)N1CCN(C2CCCCC2)CC1	3	11%	-4%	3
O=C(CC12CC3CC(CC(C3)C1)C2)Nc1c(F)cccc1F	2	-19%	8%	0
COc1ccc(NS(=O)(=O)c2cccc(C(=O)N3CCCC3)c2)cc1	·	-5%	·	-11
CCN(C(=O)COn1nnc2ccc(S(=O)(=O)N(C)C)cc21)C1CCS(=O)(=O)C1 (configuration not stated)	·	?	·	1
C=CCN1C(=O)/C(=c2\sc3nc(=O)c(Cc4ccccc4)nn3c2=O)c2ccccc21	4	-5%	13µM*	4
CC(=O)N1N=C(c2ccco2)CC1c1ccc(Cl)o1 (configuration not stated)	0	24%	-8%	-7
CCN(CC)S(=O)(=O)c1ccc(N2CCOCC2)c(NC(=O)CC23CC4CC(CC(Br)(C4)C2)C3)c1	-1	9.2µM*	0%	-14
SMILES	Coupling enz	ELG1 DNA repair	Sfp PPTase inh	Giardia killer
CCOC(=O)c1c(C)oc(NC(=O)COc2ccc(Cl)cc2C)c1C#N	0	21µM*	17%	-3
Cc1ccc(S(=O)(=O)/N=C(\N)Nc2nc(C)c3ccccc3n2)cc1	2	-4%	89µM*	-16
CCOC(=O)CN(C(=O)CN1CCC(n2nnc3cc(C)ccc32)CC1)c1ccccc1	-1	?	-21%	2
CCOC(=O)N1CCN(C(=O)CCn2c(=S)[nH]c3ccccc3c2=O)CC1	1	1%	3%	-5
O=C(CSc1cccc[n+]1[O-])c1cc2ccccc2o1	0	?	?	-8
Cc1cccn2c(=O)c(C(=O)NCCCN3CC(C)CC(C)C3)c(O)nc12 (configuration not stated)	·	20%	·	-8
COCCN(C(=O)CSc1nnc(-c2ccccc2F)o1)c1c(N)n(CC(C)C)c(=O)[nH]c1=O	·	7%	·	-4
COc1ccc(-c2cc(C(F)F)n3ncc(C(=O)NCCCN4CCCC4=O)c3n2)cc1	1	6.5µM*	11%	-4
CC(C)CCC(CCN1CCOCC1)c1ccc2c(c1)OCO2 (configuration not stated)	-3	-3%	79µM*	12
COCCn1c(SCC(=O)Nc2nnc(C)s2)nnc1-c1cc2ccccc2cc1O	-44*	5%	11%	-1
C/C=C\C=C\C(=O)N1CC2(CC(c3cccc(NC(=O)CC)c3)=NO2)C[C@H]1C(N)=O (some centres not stated)	0	22%	35µM*	-16
C=CCn1c(SCC(N)=O)nc2ccccc2c1=O	·	·	·	-15
Cc1cccc(NC2=C/C(=N/S(=O)(=O)c3cccs3)c3ccccc3C2=O)c1	3	4.1µM*	?	0
CN(C)S(=O)(=O)N1CCN(CC(O)COc2ccc(-c3ccccc3)cc2)CC1 (configuration not stated)	3	21µM*	-4%	20
CCn1c(SCC(=O)N2CCN(c3ccccc3)CC2)nnc1-c1c[nH]c2ccccc12	1	13µM*	14%	-9
CCOC(=O)C1=C(C)NC(SC)=C(C#N)C1CC(C)C (configuration not stated)	-6	10µM*	3%	6
Cn1c(=O)[nH]c(=O)c2c1nc(Br)n2C/C=N/NC(N)=S	-1	-3%	56µM*	·
COc1ccc(NC(=O)c2cc(-c3ccccc3O)n[nH]2)cc1Cl	1	?	10%	14
COc1ccc(S(=O)(=O)N2CCOCC2)cc1NC(=O)C1COc2ccccc2O1 (configuration not stated)	·	10µM*	·	17
O=C(N/N=C/c1ccc([N+](=O)[O-])s1)c1cccc(Br)c1	-1	10µM*	-17%	?
COc1ccccc1C/C(N)=N/OC(=O)c1cccc([N+](=O)[O-])c1C	-4	23µM*	-4%	-7
CCN1C(C)=C(C(=O)OC)C(c2ccccc2)N2C(=O)[C@@]3(C(=O)OC)O[C@@]12C1C(=O)CCCC13 (some centres not stated)	0	·	-1%	·
Nc1ncnc2n[nH]c(Nc3ccc(F)cc3)c12	0	·	17%	·
Cc1nn(C)c(Cl)c1S(=O)(=O)N(Cc1ccco1)c1ncnc2nc[nH]c12	·	·	·	3
O=C(Oc1ccccc1)N1CCC2(CC1)CN(c1ccncc1)C2	1	·	6%	·
SMILES	Coupling enz	ELG1 DNA repair	Sfp PPTase inh	Giardia killer
CN1CCN(CCC(=O)N2c3ccccc3Sc3ccc(Cl)cc32)CC1	-16	-1%	89µM*	-6
Cn1cnnc1SCC(=O)N1N=C(c2ccc(Cl)cc2)CC1c1ccco1 (configuration not stated)	1	?	50µM*	-1
COc1ccc(OC)c(-n2nnnc2SCC(=O)Nc2ccc(C(=O)N3CCCCC3)cc2)c1	2	23µM*	0%	11
O=S(=O)(c1ccc2[nH]ccc2c1)N1CCCCCC1	·	6%	10%	1
O=C(Nc1ccc(N2CCN(C(=O)c3cccs3)CC2)c(Cl)c1)c1ccco1	0	21µM*	1%	0
CN1/C(=C\C(=O)COC(=O)c2ccc(O)cc2)C(C)(C)c2ccccc21	2	21µM*	-4%	3
N#Cc1cc2c(nc1SCC(=O)N1CCCCC1)CCCCC2	1	·	56µM*	-20
COCCNC(=O)/C(C#N)=C/c1ccc(-c2ccc(S(=O)(=O)N3CCOCC3)cc2)o1	-2	16µM*	-21%	2
CCN1CCN(Cc2ccc(NC(=O)c3ccc(C)c(NC(=O)N4CCNC4=O)c3)cc2C(F)(F)F)CC1	1	-25%	28%	-28
